This note sets out measurements from PubChem BioAssay (EPA / NIEHS).

Results filed as inconclusive are left out. Active and inactive are the calls of the source. How the source made its calls: active means hit-call score of the fitted dose curve at least 0.9, where 1 is the maximum; inconclusive means response in the unintended direction; inactive means score below 0.9.

As a reminder, the AC50 is the concentration at which the activity in the assay is half-maximal.

Chain of human Vitamin D Receptor (VDR), VDR (gene 7421) (P11473 whole entry, looked up, the tested form may be a part): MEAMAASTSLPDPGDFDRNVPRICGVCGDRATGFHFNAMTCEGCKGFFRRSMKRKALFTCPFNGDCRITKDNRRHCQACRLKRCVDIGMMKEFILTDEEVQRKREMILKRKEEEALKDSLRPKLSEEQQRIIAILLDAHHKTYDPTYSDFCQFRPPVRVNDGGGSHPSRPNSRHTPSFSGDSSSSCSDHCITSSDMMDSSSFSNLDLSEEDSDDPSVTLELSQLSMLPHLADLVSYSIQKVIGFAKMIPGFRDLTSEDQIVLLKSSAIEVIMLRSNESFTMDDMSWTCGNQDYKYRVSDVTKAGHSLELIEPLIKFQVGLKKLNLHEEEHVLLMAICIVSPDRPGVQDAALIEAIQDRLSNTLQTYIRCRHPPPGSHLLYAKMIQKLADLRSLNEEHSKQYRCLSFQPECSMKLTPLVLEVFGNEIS

The assay deals with human Vitamin D Receptor (VDR), VDR (gene 7421) (UniProt P11473). Briefly: ATG_VDR_TRANS: Attagene TRANS-FACTORIAL HepG2 Assay for human Vitamin D Receptor (VDR) (AID 2283022). An outline of the steps:
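HepG2 cells were transiently transfected with multiple GAL4-UAS reporter units, so signal reflects exogenous chimeric receptor-Gal4 activity. After 24 h compound exposure, reporter mRNA was measured by RT-PCR, fluorescent labelling and capillary electrophoresis, fitted for gain of signal versus DMSO.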
`CC(=O)[C@H]1[C@H](C#N)C[C@H]2[C@@H]3CC=C4C[C@@H](O)CC[C@]4(C)[C@H]3CC[C@@]21C`: the result was inactive.
Take `O=c1n(CCO)c(=O)n(CCO)c(=O)n1CCO`: the compound was classed as inactive.
Consider `CCCCCCC1(C)CCC(=O)O1` (centres undefined), for which the result was inactive.
Regarding `O=C1Nc2ccccc2C1(c1ccc(O)cc1)c1ccc(O)cc1`, the result was inactive.
On the same count and under the same terms, with `O=S1(=O)OC(c2ccc(O)cc2)(c2ccc(O)cc2)c2ccccc21` the entry was “inactive”; with `O=C(O)c1cc2ccccc2nc1C(=O)O`, “inactive”.
`O=P(O)(O)Oc1ccccc1`: the outcome was inactive.
For `C=CC(=O)OCCOC(=O)C=C`, the compound was classed as inactive.
For the compound `Cc1cc(C)c(C)c(O)c1`, the result was inactive.
`N#CCc1ccc(Cl)cc1Cl`: the compound was classed as inactive.
As to `C1=CCCC1`, the result was inactive.
Turning to `CC(=O)OCC(C)OC(C)=O` (centres undefined), the result was inactive.
On to `CC(=O)Nc1ccc2c(c1)Cc1cc(NC(C)=O)ccc1-2`, for which the compound was called inactive.
Same read-out and setting: with `COC(=O)c1c(C)cc(O)c(C)c1O` the entry was “inactive”; with `CNC(=S)N(C)C`, “inactive”; with `FC(F)(F)C(=NOCC1OCCO1)c1ccc(Cl)cc1`, “inactive”.
Turning to `CN(C)c1ccc(N=Nc2ccccc2C(=O)O)cc1`, the compound was classed as inactive.
The same measure, in the same setting: with `CCCCC/C=C\CCC=O` the entry was “inactive”.
On the same count and under the same terms, under `CC1(C)S[C@@H]2[C@H](NC(=O)COc3ccccc3)C(=O)N2[C@H]1C(=O)O` stands “inactive”; under `CC1(C)O[C@@H]2C[C@H]3[C@@H]4C[C@H](F)C5=CC(=O)CC[C@]5(C)[C@H]4[C@@H](O)C[C@]3(C)[C@]2(C(=O)CO)O1`, “inactive”.
On the same count and under the same terms, with `Cc1ccc2oc(=O)ccc2c1` the entry was “inactive”; with `COC(F)(F)C(F)(C(F)(F)F)C(F)(F)F`, “inactive”; with `CCCCCc1ccc(Cl)cc1`, “inactive”.
For the compound `O=C(Oc1ccccc1)c1ccc2ccccc2c1O`, the compound was classed as inactive.
With `Cc1ccc(C(C)c2ccc(C)c(C)c2)cc1C`, the outcome was inactive.
The same measure, in the same setting: under `C=C[Si](C)(C)O[Si](C)(C)C=C` stands “inactive”; under `C=CC(C)(CCC=C(C)C)OC(=O)C(C)C` (centres undefined), “inactive”; under `CCOC(=O)NNc1nncc2ccccc12`, “inactive”.
On the same count and under the same terms, under `Cc1cc(C)c(C(=O)O)c(C)c1` stands “inactive”.
For the compound `CCCCCCCCCCCCCCCC[n+]1ccccc1`, the AC50 was 26.8 µM (active).
With `CCC(C)(C)C1CCCCC1OC(C)=O` (centres undefined), the call was inactive.
The same measure, in the same setting: with `CCCCC(CC)COC(=O)c1ccccc1` (centres undefined) the entry was “inactive”; with `CCN(Cc1cccc(S(=O)(=O)O)c1)c1ccc(C(=C2C=CC(=[N+](CC)Cc3cccc(S(=O)(=O)[O-])c3)C=C2)c2ccccc2)cc1`, “inactive”; with `O=c1c2ccccc2nnn1CCl`, “inactive”.
